# Laboratory results as given in PubChem BioAssay AID504444 (National Center for Advancing Translational Sciences (NCATS), 2011).
# In all, about 360,000 compounds went through this assay and about 7,500 (2.1%) were called active. Roughly 20% stayed inconclusive and do not appear here. Calls follow the shape of the dose curve; as a rule, active = well fitted inhibition curve with a large enough effect; inconclusive = small, poorly fitted or top-dose-only effect, or effect the other way; inactive = flat fitted curve, though single readings scatter. The entries come from a sample that favours actives as a whole. Where a call stands in place of a potency, no number is given.
# Assay: Nrf2 qHTS screen for inhibitors; also: nearly all actives have a fitted effect of over 60% in size
# Conditions: A549 ARE-Fluc reporter, luciferase luminescence, 18-24 h; series mostly up to 46 µM
# Source text: NIH Molecular Libraries Probe Production Network [MLPCN]
# NIH Chemical Genomics Center [NCGC]
# Assay Provider: Shyam Biswal, Johns Hopkins University
# Nrf2 is a transcription factor that maintains cellular redox homoestasis and protects cells from xenobiotics. Nrf2 binds to the antioxidant response element (ARE) to induce gene expression of a broad spectrum of genes that encode for antioxidants. […] Finding a small molecule that act as an inhibitor of Nrf2 function would represent a novel therapeutic target that could lead to improvement in survival of patients undergoing chemo- and/or radio- therapy.
# This is the Nrf2 activity measured in the luminescent read.
# 1. Shibata, T., et al., Genetic Alteration of Keap1 Confers Constitutive Nrf2 Activation and Resistance to Chemotherapy in Gallbladder Cancer. Gastroenterology, 2008.
# 2. Sjoblom, T., et al., The consensus coding sequences of human breast and colorectal cancers. Science, 2006. 314(5797): p. 268-74.
# NCGC Assay Protocol Summary:
# A concentration-response assay was performed with A549 ARE_Fluc cells which are suspended in 5% FBS OPTI-MEM. Five uL were dispensed into 1536-well white TC-treated plate using the Kalypsys dispenser to achieve a density of 5000 cells/well in all columns except column 1. The plate is incubated at 37deg C at 5% CO2 for 2 hours before 23 nL of compounds are added with the Kalypsys pin tool equipped with a 1,536-pin array containing 10-nL slotted pins (FP1S10, 0.457-mm diameter, 50.8 mm long; V&P Scientific). The control compounds Budesonide and Staurosporine are both added at a concentration of 2mM and Budesonide is also added as a 1:10 titration, starting at 200uM, to achieve dose-response. After an 18-24 hour incubation at 37deg C at 5% CO2, 5ul of medium is added to column 1. Afterwards 1ul of 5x of CellTiter-Fluor (Promega) is added to every well. The plate is then incubated at 37deg C at 5% CO2 for 30 minutes before they are read on the ViewLux (Perkin Elmer) for a fluorescent read Ex=405(10)/Em=525(10) for a 3 second exposure, 2x binning, and high gain. Then 3 uL of 3x BugLite is dispensed into all wells and the plate is incubated at ambient room temperature for 15 minutes. Afterwards another ViewLux read is performed using the clear filter to get a luminescent read with the settings of 40 second exposure, 2x binning, and high gain. Cytotoxicity is assessed through the first fluorescent read and then biochemical activity against Nrf2 is measured in the luminescent read.
# Potency is read from the fitted curve at half-maximal effect.
row,SMILES,Potency
1,COC(=O)[C@]1(Cc2ccccc2)N[C@H](CN(C)S(=O)(=O)c2ccc(F)cc2)[C@@H]2C(=O)N(Cc3ccccc3)C(=O)[C@@H]21,inactive
2,COc1cccc(/C=N/NC(=O)c2[nH]nc3c2CCc2ccccc2-3)c1O,inactive
3,Cc1ccccc1-c1nc2cc(NC(=O)c3cccc(OCCC(C)C)c3)ccc2o1,6.51 µM (active)
4,COC(=O)Cc1c(-c2[nH]c3ccccc3c2CC(=O)OC)[nH]c2ccccc12,inactive
5,COC(=O)c1ccccc1NC(=O)Cn1c(=O)cc(C)c2c(C)nn(-c3cccc(Cl)c3C)c21,inactive
6,CN(C)c1nc(N)nc(CSc2nnnn2-c2cccc3ccccc23)n1,6.51 µM (active)
7,CN(Cc1ccccc1)C(=O)c1ccc(COc2ccccc2)cc1,inactive
8,CCOC(=O)c1c(C)n(S(=O)(=O)c2ccc(C)cc2C)c2ccc(NS(=O)(=O)c3ccc(C)cc3C)cc12,inactive
9,COc1ccc(CCNC(=O)c2ccc(CS(=O)(=O)c3ccc(Br)cc3)o2)cc1OC,4.11 µM (active)
10,CCNS(=O)(=O)c1ccc(CCC(=O)N2CCN(c3cc(Cl)ccc3C)CC2)cc1,8.2 µM (active)
11,O=S(=O)(c1ccc2c(c1)OCCO2)N1CCN(S(=O)(=O)c2cc(F)ccc2F)CC1,inactive
12,COc1ccc(CCNC(=O)c2cnc3sc(N4CCCCCC4)nn3c2=O)cc1OC,inactive
13,O=C(Nc1ccc(S(=O)(=O)N2CCCCCC2)cc1)c1c(F)cccc1F,inactive
14,Cn1c(SCC(=O)N2CCCc3ccccc32)nc2ccccc2c1=O,18.4 µM (active)
15,Cc1nn(CC(=O)O)c(=O)c2cc3cc(F)ccc3n12,inactive
16,O=C(COC(=O)C1CCCO1)Nc1nc(-c2ccc(F)cc2)cs1 (stereo not drawn),inactive
17,CC(=O)Nc1ccc(S(=O)(=O)Nc2nc(-c3ccc(C(C)(C)C)cc3)cs2)cc1,inactive
18,Cc1ccc(C)c(S(=O)(=O)N(C)c2ccc(OC(=O)C3CCN(C(=O)c4ccc(F)cc4)CC3)cc2)c1,inactive
19,N#CC(C#N)=CN=c1ccn(Cc2ccc(Cl)cc2Cl)cc1,1.84 µM (active)
20,CSCCC(NC(=O)c1ccccc1)C(=O)N1CCN(Cc2ccc(Cl)cc2)CC1 (stereo not drawn),inactive
21,COc1ccc2ncc3c(-c4ccc(C)c(C)c4)nn(CC(=O)NC4CCCC4)c3c2c1,inactive

row,SMILES,Potency
1,O=C(NCC1CCCO1)c1ccc(S(=O)(=O)Nc2ccc(F)cc2)cc1 (stereo not drawn),inactive
2,CCn1cc(C(=O)N2CCN(c3cc(C)ccc3C)CC2)c(=O)c2cc(S(=O)(=O)N(C)C3CCCCC3)ccc21,23.1 µM (active)
3,Cc1ccc(NC(=O)NC(C)c2c(-n3cccc3)sc(C)c2C)c(C)c1 (stereo not drawn),18.4 µM (active)
4,CN1C(=O)C(CC(=O)Nc2ccccc2)S/C1=N/c1nccs1 (stereo not drawn),inactive
5,CCc1ccc(NC(=O)CCCc2nnc3n(CCCOC)c(=O)c4sccc4n23)cc1,inactive
6,CCN(CC)S(=O)(=O)c1ccc(Cl)c(NC(=O)c2ccncc2)c1,inactive
7,CCCCNC(=O)CSc1nc2ccc(NC(=O)CSc3nnc(COc4ccccc4C)n3C)cc2s1,inactive
8,COc1ccc(S(=O)(=O)Nc2ccc3cn[nH]c3c2)cc1[N+](=O)[O-],inactive
9,CCOC(=O)c1ccc(N2C(=O)c3n[nH]c(-c4ccco4)c3C2c2ccc(O)cc2)cc1 (stereo not drawn),inactive
10,Cc1ccc(NC(=O)C2CC(=O)N(c3ccc4c(c3)OCCO4)C2)cc1S(=O)(=O)N1CCCCCC1 (stereo not drawn),5.8 µM (active)
11,COc1ccc(S(=O)(=O)NCc2cccnc2)cc1NC(=O)c1ccc(C)cc1,inactive
12,O=C(CC(=O)c1cccnc1)c1ccccc1,inactive
13,O=C(c1ccc2c(c1)N(Cc1ccccc1)C(=O)c1ccccc1S2(=O)=O)N1CCCC1,inactive
14,COc1ccc(N=C2C=CC(=O)O2)cc1,inactive
15,O=C(Nc1c(Br)cc2c(c1Br)Cc1cc([N+](=O)[O-])ccc1-2)C(Cl)Cl,inactive
16,O=C(NCC1CCCCC1)c1cc(S(=O)(=O)N2CCCCC2)ccc1N1CCOCC1,inactive
17,CCCn1c(=N)n(CC(O)COc2ccccc2OC)c2ccccc21 (stereo not drawn),inactive
18,CC(=O)c1ccccc1NC(=O)C1CC(=O)N(c2ccc3c(c2)OCCO3)C1 (stereo not drawn),inactive
19,Cn1c(=O)n(C)c2cc(NS(=O)(=O)c3ccc(F)cc3)ccc21,inactive
20,CCn1cc(NC(=O)Nc2ccc(OC)c(OC)c2)c(C(N)=O)n1,inactive
21,O=C(CN1CCCSc2ccccc21)N1CCN(S(=O)(=O)c2ccccc2)CC1,inactive

row,SMILES,Potency
1,C[C@H](O)[C@@H]1C(=O)N2CCc3ccc(N4CCOCC4)cc3[C@@H]2C[C@@H]1N(C)C(=O)C(C)(C)C,inactive
2,Cc1nn(Cc2ccc(F)cc2)c(C)c1NC(=O)c1cccnc1Cl,inactive
3,COc1ccc(-c2csc(NC(=O)c3ccc(N4C(=O)CCC4=O)cc3)n2)cc1OC,inactive
4,CN(C)c1ccc(/C=N\S(=O)(=O)c2ccccc2)cc1,inactive
5,CCCCN(C(=O)c1cccc(N2C(=O)c3ccccc3C2=O)c1)c1c(N)n(CCCC)c(=O)[nH]c1=O,inactive
6,O=C(C[C@@H]1C/C=C\CCC(=O)OC[C@@H]2CCCN2C1=O)NCCO,inactive
7,Cc1ccc(C)c(N2CCN(C(c3ccccc3)c3nnc(-c4ccccc4)o3)CC2)c1 (stereo not drawn),inactive
8,CC(=NNC(=S)N1CCCCCC1)c1ccccn1,1.16 µM (active)
9,Cc1ccc(S(=O)(=O)NCC2CCC(C(=O)N3CCOCC3)CC2)cc1 (stereo not drawn),inactive
10,CC(C)c1ccc(C2CC(=O)N3CN(C4CCCCC4)CSC3=C2C#N)cc1 (stereo not drawn),inactive
11,O=C(NCc1nnc(C(=O)Nc2ccc(C(F)(F)F)cc2Cl)o1)c1ccccc1,inactive
12,O=C(O)c1ccc(CSc2nc3cccnc3n2Cc2cccc(F)c2)cc1,inactive
13,CCCOC(=O)c1[nH]c2c(c1C)C(=O)CC(c1cccs1)C2 (stereo not drawn),inactive
14,O=C1CC(c2ccccc2)CC2=C1C(c1ccco1)n1nc(C(F)(F)F)nc1N2 (stereo not drawn),inactive
15,Cc1ccc(-c2nc3ccccn3c2Nc2ccc(F)cc2)o1,inactive
16,COC(=O)c1ccccc1NC(=O)c1cc(-c2ccccc2O)no1,inactive
17,O=C(Nc1cccc(S(=O)(=O)N2CCCC2)c1)c1cncc(Br)c1,inactive
18,CC1CCCN(S(=O)(=O)c2ccc(C(=O)Nc3nnc(-c4ccncc4)o3)cc2)C1 (stereo not drawn),8.2 µM (active)
19,NC(=O)c1c(NC(=O)CSc2nc(N)cc(=O)[nH]2)sc2c1CCCC2,inactive
20,COC(=O)COc1ccc(S(=O)(=O)Nc2ccc(NC(C)=O)cc2)cc1,inactive
21,CNC(=O)c1sc(Nc2ccc(OCc3ccccc3)cc2)nc1C,20.6 µM (active)
